{"source": "PubChem BioAssay (NCI)", "note": "The panel holds about 79,000 compounds, 15% with a hit somewhere; the sample as a whole holds those more often. A number with no mark means an inactive call. Active and inactive are the calls of the source. No stated cut-off is given here; in the data, active means growth inhibition above about 70%; inactive means the rest."}
{"experiment": "NCI Yeast Anticancer Drug Screen. Data for the sgs1 mgt1 strain (AID 161);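 further: 0% = growth of cultures given vehicle only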", "settings": "S. cerevisiae sgs1 mgt1 strain, at 50.0 µM, stronger effect = higher value", "experimental": "Growth inhibition of yeast strains with defined genetic alterations is measured as a screen for potential anti-cancer activity. Selected strains with alterations in DNA damage repair or cell cycle control were exposed to compounds and growth inhibition was measured relative to vehicle treated controls. The strain used in this assay is sgs1 mgt1"}
{"smiles": "CCOC(=O)Nc1nccs1", "growth inhibition": "-5.3%"}
{"smiles": "CCC(=O)Oc1ccc2ccccc2c1", "growth inhibition": "28.5%"}
{"smiles": "CC(=O)OCC1OC(n2cnc3c(=S)nc(N)[nH]c32)C(OC(C)=O)C1OC(C)=O", "note": "(stereo not given)", "growth inhibition": "48.5%"}
{"smiles": "C[n+]1cc2cc3c(cc2c2ccccc21)OCO3", "growth inhibition": "30%"}
{"smiles": "NC(=O)NCCO", "growth inhibition": "13.8%"}
{"smiles": "CC(=O)c1cc(O)ccc1O", "growth inhibition": "10.3%"}
{"smiles": "Cc1[nH]nc(C(N)=O)c1[N+](=O)[O-]", "growth inhibition": "20.2%"}
{"smiles": "C(=C\\c1ccncc1)/c1ccncc1", "growth inhibition": "6.45%"}
{"smiles": "C=C1CC2(OC1=O)C(=O)N(C)c1ccc(I)cc12", "note": "(stereo not given)", "growth inhibition": "92.1% (active)"}
{"smiles": "CC(=O)C[n+]1ccc(C)cc1Sc1ccccc1C", "growth inhibition": "6.85%"}
{"smiles": "C=CCS(C)(=O)=O", "growth inhibition": "-11.8%"}
{"smiles": "Clc1ccc(-c2noc(/C=C\\c3ccccc3)n2)cc1", "growth inhibition": "4.8%"}
{"smiles": "Nc1c(O)c(S(=O)(=O)O)c(O)c2c1C(=O)c1ccccc1C2=O", "growth inhibition": "31.1%"}
{"smiles": "BrCc1cccc(C[P+](c2ccccc2)(c2ccccc2)c2ccccc2)c1", "growth inhibition": "36.2%"}
{"smiles": "CCOC(=O)C1(N)CCCCC1", "growth inhibition": "11.1%"}
{"smiles": "Cc1[nH]n(-c2ccccc2)c(=O)c1C=NC(=S)C(N)=S", "growth inhibition": "-20.4%"}
{"smiles": "Cc1cc(Cl)cc(Cc2cc(Cl)cc(C)c2O)c1O", "growth inhibition": "55%"}
{"smiles": "Cc1ccc[n+](CCC(N)=O)c1", "growth inhibition": "-10.8%"}
{"smiles": "N#CCCN1C(=O)CCC1C(=O)O", "note": "(stereo not given)", "growth inhibition": "10.1%"}
{"smiles": "CCc1ccccc1C(=O)N(CC)CC", "growth inhibition": "16.6%"}
{"smiles": "CN(C)c1ccc(/C=C/C(=O)c2ccc(NC(N)=O)cc2)cc1", "growth inhibition": "-4.5%"}
{"smiles": "CC1(C)CC(=O)C=C(N)C1", "growth inhibition": "1.05%"}
{"smiles": "Nc1ccc2c(c1)Cc1cc(N)c(N)cc1-2", "growth inhibition": "10.9%"}
{"smiles": "COc1cc(C(=O)NC(=S)NCc2ccncc2)cc(OC)c1OC", "growth inhibition": "-4.65%"}
{"smiles": "C=CCOc1ccc(Cl)cc1Cl", "growth inhibition": "-0.45%"}
{"smiles": "CN1C(=O)NC(c2ccc(Cl)cc2)(c2ccc(Cl)cc2)C1=O", "growth inhibition": "-23%"}
{"smiles": "O=S(=O)(O)C(C(I)I)S(=O)(=O)O", "growth inhibition": "-3.35%"}
{"smiles": "C1CCc2onc(-c3noc4c3CCCCC4)c2CC1", "growth inhibition": "-19.1%"}
{"smiles": "C=COC(=O)C(C)(C)C", "growth inhibition": "14.9%"}
{"smiles": "C=CCC(OC(C)=O)c1ccc(C(C)C)cc1", "note": "(stereo not given)", "growth inhibition": "-23.4%"}
{"smiles": "Oc1cc(O)c2c(c1)O[C@H](c1ccc(O)c(O)c1)[C@@H](O)C2", "growth inhibition": "2.75%"}
{"smiles": "CCOC(=O)c1c(C)[nH]c(C)c1C=O", "growth inhibition": "3.15%"}
{"smiles": "C=C(C)COc1ccc(C(C)(C)C)cc1", "growth inhibition": "11.1%"}
{"smiles": "Cc1ccc(S(=O)(=O)CCCl)cc1", "growth inhibition": "-21.9%"}
{"smiles": "Nc1cc2c(cc1Cl)C(=O)c1ccccc1C2=O", "growth inhibition": "9.75%"}
{"smiles": "Oc1cccnc1CN1CCCC1", "growth inhibition": "2.3%"}
{"smiles": "CC(C)c1ccc(C(=O)OCCCl)cc1", "growth inhibition": "6.6%"}
{"smiles": "CCOC(=O)c1cc(C)[nH]c(=O)c1C#N", "growth inhibition": "-5.1%"}
{"smiles": "CC(=O)c1cccc(N(C)S(=O)(=O)c2ccc(C)cc2)c1", "growth inhibition": "21.8%"}
{"smiles": "Cc1ccc(C)c(CCO)c1", "growth inhibition": "-30.5%"}
